± gives the standard deviation of the averaged measurements.
Test system: E. coli BW25113 marRABp lux reporter
Test: promoter activity interaction Z-score (Lux/OD deviation from empty-vector control); higher = stronger promoter induction by the compound
Description: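 E. coli BW25113 (wild type or ΔmarA/ΔsoxS/Δrob) carrying pTU175 luxCDABE promoter reporters was grown in LB in 384-well plates at 37°C with each of 94 compounds at 4 two-fold concentrations, in biological duplicates. Luminescence and OD600 were read every 30 min for 12 h and integrated as AUC over 8 h (0-8 h WT, 1-9 h mutants). Lux AUC was divided by OD AUC; the interaction score is the residual of a Huber robust fit of each promoter against the empty-vector control, then Z-transformed per promoter.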

## Cc1cc(NS(=O)(=O)c2ccc(N)cc2)no1 [Sulfamethoxazole]
3.2 µg/ml, genetic background: wild type
  promoter activity interaction Z-score: 0.00674 ± 0.34
3.2 µg/ml, genetic background: ΔmarA
  promoter activity interaction Z-score: 0.0321 ± 0.081
3.2 µg/ml, genetic background: Δrob
  promoter activity interaction Z-score: 0.113 ± 0.29
3.2 µg/ml, genetic background: ΔsoxS
  promoter activity interaction Z-score: -0.135 ± 0.18
6.3 µg/ml, genetic background: wild type
  promoter activity interaction Z-score: 0.078 ± 0.084
6.3 µg/ml, genetic background: ΔmarA
  promoter activity interaction Z-score: 0.138 ± 0.34
6.3 µg/ml, genetic background: Δrob
  promoter activity interaction Z-score: 0.302 ± 0.037
6.3 µg/ml, genetic background: ΔsoxS
  promoter activity interaction Z-score: 0.0733 ± 0.34
12.7 µg/ml, genetic background: wild type
  promoter activity interaction Z-score: 0.411 ± 0.27
12.7 µg/ml, genetic background: ΔmarA
  promoter activity interaction Z-score: 0.542 ± 0.015
12.7 µg/ml, genetic background: Δrob
  promoter activity interaction Z-score: 0.6901 ± 0.0031
12.7 µg/ml, genetic background: ΔsoxS
  promoter activity interaction Z-score: 0.275 ± 0.14
25.3 µg/ml, genetic background: wild type
  promoter activity interaction Z-score: 0.782 ± 0.098
25.3 µg/ml, genetic background: ΔmarA
  promoter activity interaction Z-score: 1.15 ± 0.06
25.3 µg/ml, genetic background: Δrob
  promoter activity interaction Z-score: 1.2 ± 0.13
25.3 µg/ml, genetic background: ΔsoxS
  promoter activity interaction Z-score: 1.31 ± 0.61

## CC(=O)Oc1ccccc1C(=O)O [Acetylsalicylic acid]
22.5 µg/ml, genetic background: wild type
  promoter activity interaction Z-score: 0.161 ± 0.7
22.5 µg/ml, genetic background: ΔmarA
  promoter activity interaction Z-score: 0.108 ± 0.13
22.5 µg/ml, genetic background: Δrob
  promoter activity interaction Z-score: 0.479 ± 0.51
22.5 µg/ml, genetic background: ΔsoxS
  promoter activity interaction Z-score: 0.261 ± 0.009
45 µg/ml, genetic background: wild type
  promoter activity interaction Z-score: 0.512 ± 0.54
45 µg/ml, genetic background: ΔmarA
  promoter activity interaction Z-score: 0.152 ± 0.14
45 µg/ml, genetic background: Δrob
  promoter activity interaction Z-score: 0.623 ± 0.14
45 µg/ml, genetic background: ΔsoxS
  promoter activity interaction Z-score: 0.318 ± 0.23
90.1 µg/ml, genetic background: wild type
  promoter activity interaction Z-score: 0.0791 ± 0.33
90.1 µg/ml, genetic background: ΔmarA
  promoter activity interaction Z-score: -0.0396 ± 0.066
90.1 µg/ml, genetic background: Δrob
  promoter activity interaction Z-score: 0.404 ± 0.071
90.1 µg/ml, genetic background: ΔsoxS
  promoter activity interaction Z-score: 0.469 ± 0.2
180.2 µg/ml, genetic background: wild type
  promoter activity interaction Z-score: 1.81 ± 0.28
180.2 µg/ml, genetic background: ΔmarA
  promoter activity interaction Z-score: 1.65 ± 0.22
180.2 µg/ml, genetic background: Δrob
  promoter activity interaction Z-score: 2.07 ± 0.099
180.2 µg/ml, genetic background: ΔsoxS
  promoter activity interaction Z-score: 1.89 ± 0.43

## CCN(CC)CCOC(=O)c1ccc(N)cc1 [Procaine]
1329.2 µg/ml, genetic background: wild type
  promoter activity interaction Z-score: 0.474 ± 0.19
1329.2 µg/ml, genetic background: ΔmarA
  promoter activity interaction Z-score: 1.13 ± 0.098
1329.2 µg/ml, genetic background: Δrob
  promoter activity interaction Z-score: -0.044 ± 0.24
1329.2 µg/ml, genetic background: ΔsoxS
  promoter activity interaction Z-score: 0.558 ± 0.086
2658.5 µg/ml, genetic background: wild type
  promoter activity interaction Z-score: 0.562 ± 0.12
2658.5 µg/ml, genetic background: ΔmarA
  promoter activity interaction Z-score: 1.42 ± 0.24
2658.5 µg/ml, genetic background: Δrob
  promoter activity interaction Z-score: -0.0229 ± 0.4
2658.5 µg/ml, genetic background: ΔsoxS
  promoter activity interaction Z-score: 0.555 ± 0.11
5317 µg/ml, genetic background: wild type
  promoter activity interaction Z-score: 0.94 ± 0.094
5317 µg/ml, genetic background: ΔmarA
  promoter activity interaction Z-score: 2.128 ± 0.015
5317 µg/ml, genetic background: Δrob
  promoter activity interaction Z-score: 0.0444 ± 0.17
5317 µg/ml, genetic background: ΔsoxS
  promoter activity interaction Z-score: 0.444 ± 0.23
10634 µg/ml, genetic background: wild type
  promoter activity interaction Z-score: 1.63 ± 0.15
10634 µg/ml, genetic background: ΔmarA
  promoter activity interaction Z-score: 2.15 ± 0.55
10634 µg/ml, genetic background: ΔsoxS
  promoter activity interaction Z-score: 2.04 ± 0.25

— the supplement of paper PMC12282887
